# In PubChem BioAssay AID741 (SRMLSC, 2007):
# Results filed as inconclusive are left out. The source made the active and inactive calls. Rule as the data show it: active = toxicity enhancement factor above about 0.054; inconclusive = between about 0.00067 and that limit; inactive = weaker than that.
# Assay: MRP-overexpressing cell chemosensitization – dose response (AID 741)
# Conditions: MRP-overexpressing cells, viability with/without cytotoxic drug; slope difference: measured here: slope difference tox minus reversal, stronger effect = higher value; toxicity enhancement factor: stronger effect = higher value; viability: measured here: viability series, compound alone, at 10 µM, stronger effect = lower value
Compound,slope difference,toxicity enhancement factor,viability
CC1(C)CC(=O)C2=C(C1)N(c1ccccc1)C(N)=C(C#N)C2c1ccccc1 (configuration not stated),3.21,0.108 (active),73.3%
CS(=O)(=O)Nc1ccc([N+](=O)[O-])cc1Oc1ccccc1,-0.667,-0.0071 (inactive),97.8%
Clc1cnc(N/N=C/c2cccs2)c(Cl)c1,-0.68,-0.0069 (inactive),96.8%
CC(=O)Nc1ccc(S(=O)(=O)NCCC(=O)NCCc2ccc(F)cc2)cc1,0.0009,0 (inactive),87.3%
CCOC(=O)N1CCC(Nc2c(Nc3cccc(CC)c3)c(=O)c2=O)CC1,5.23,0.268 (active),73.6%
COc1ccc(N2C(N)=C(C#N)C(c3cccnc3)C3=C2CC(C)(C)CC3=O)cc1 (configuration not stated),2.07,0.0615 (active),63%
COc1cc(/C=C/C(=O)CC(=O)/C=C/c2ccc(O)c(OC)c2)ccc1O,-2.01,-0.0391 (inactive),24.1%
CC1(C)CC(=O)C2=C(C1)N(c1ccccc1)C(N)=C(C#N)C2c1cccnc1 (configuration not stated),2.68,0.105 (active),60%
Cc1ccc(CN(C(=O)c2ccco2)C(C(=O)NC2CCCC2)c2ccc(N3CCOCC3)cc2)cc1 (configuration not stated),2.19,0.0523 (active),72.9%
Cn1ccnc1-c1nc2ccccc2[nH]c1=O,-0.138,-0.0015 (inactive),92.3%
O=C(NCCCn1ccnc1)c1sc2cccc(F)c2c1Cl,-0.0975,-0.001 (inactive),96.9%
Cc1nc(C)c(C)nc1C,-0.412,-0.004 (inactive),98.8%
N#Cc1ccc(CSc2nnc(-c3cccs3)n2-c2ccccc2)cc1,-0.904,-0.0117 (inactive),79%
CSc1nnc(-c2cc3ccccc3cc2O)n1C,-0.153,-0.0016 (inactive),101%
N#CC1=C(N)N(c2ccccc2)C2=C(C(=O)CCC2)C1c1ccccc1 (configuration not stated),4.41,0.144 (active),70.1%
COc1ccccc1Nc1nc(N)nc(CN2CCOCC2)n1,-0.589,-0.0058 (inactive),98.2%
O=C(CSc1nnnn1-c1ccccc1)N1CCc2ccccc21,-1.04,-0.0102 (inactive),85.8%

Compound,slope difference,toxicity enhancement factor,viability
CC1(C)CC(=O)C2=C(C1)N(c1cccc(O)c1)C1=C(C2)C(=O)CC(C)(C)C1,3.34,0.0743 (active),87.2%
CC(C(=O)O)c1ccc(-c2ccccc2)c(F)c1 (configuration not stated),-0.412,-0.0042 (inactive),89%
COc1ccc2cc([C@H](C)C(=O)O)ccc2c1,-0.665,-0.0066 (inactive),96.6%
CC1=NN(C(N)=S)C(=O)C1N=Nc1ccccc1C (configuration not stated),-0.556,-0.0057 (inactive),92.1%
CCCCSc1nnc2n(CCc3ccccc3)c(=O)c3c4c(sc3n12)COC(C)(C)C4,5.29,0.189 (active),84.4%
COc1ccc(C(c2nnnn2C(C)(C)C)N2CCN(c3nc4ccccc4s3)CC2)cc1OC (configuration not stated),-1.39,-0.0199 (inactive),71.9%
O=C(NCc1ccccn1)c1cn(CCc2ccccc2)nn1,-0.117,-0.0012 (inactive),97.1%
Cc1cccc2cc(CN(Cc3nnnn3C3CCCCC3)C3CCCC3)c3nnnn3c12,3.91,0.117 (active),74.2%
Cc1ccc(N2C(N)=C(C#N)C(c3cccnc3)C3=C2CC(C)(C)CC3=O)cc1 (configuration not stated),2.48,0.0915 (active),57.5%
O=C(O)c1ccc(-n2nnnc2SCc2ccccc2)cc1,-0.76,-0.0082 (inactive),88.7%
CC1CN(c2nc3ccccn3c(=O)c2/C=C(\C#N)S(=O)(=O)c2ccccc2)CC(C)O1 (configuration not stated),3.36,0.0581 (active),93.3%
Cc1ccc(/C=N/Nc2ncc(Cl)cc2Cl)s1,-0.555,-0.0071 (inactive),70.4%
CCN(CC)C(=O)CSc1nc2c(sc(=S)n2-c2ccccc2)c(=O)n1Cc1ccco1,3.95,0.0846 (active),87.8%
CC(C)(C)C(=O)[C@@H]1[C@@H]2C(=O)N(C3CCCCC3)C(=O)[C@@H]2[C@H]2c3ccccc3C=CN12,2.83,0.061 (active),85.2%
CCCCNc1c2c3c(cccc3n(C)c1=O)C(=O)c1ccccc1-2,-4.84,-0.0634 (inactive),32.4%
CCCNc1nc2c(c(=O)n(C)c(=O)n2C)n1Cc1ccc(F)cc1,-0.107,-0.0012 (inactive),92.8%
CC(C)CCn1c(=O)c2ccccc2n2c(CN(C)Cc3ccccc3)nnc12,2.35,0.0598 (active),82.3%
